# Measurements taken from PubChem BioAssay.
# Active and inactive are the calls of the source.
# What was measured:
# [1] = tested on: Plasmodium falciparum Sir2 (PF13_0152, Sir2A); assay: pfSir2 binders on small-molecule microarrays, primary screen, biochemical, small-molecule microarray, 635 nm fluorescence (AID 1098); conditions: small-molecule microarray binding, fluorescence 635 nm; higher = more signal;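 further: score merges spot fluorescence intensity with its signal-to-noise ratio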
# [2] = small-molecule microarray binders of probe aDKK1, primary screen, biochemical, biotinylated probe, 635/667 nm fluorescence (AID 1099); conditions: higher = more signal;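 further: score merges 667nm spot fluorescence with signal to noise across triplicate slides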
# [3] = small-molecule microarray binders of probe aCHRDL2, primary screen, biochemical, biotinylated probe, 635/667 nm fluorescence (AID 1100); conditions: higher = more signal
# [4] = splicing luciferase reporter signal modulators, primary screen, spliceosome inhibition project, cell-based, HEK293, splice +/- reporter (AID 1101); conditions: luminescence, 24 h, higher = more signal, called active from +8 up or from −8 down;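 further: HEK293 cells carrying a splicing-competent luciferase reporter gene; test concentration not given here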
# [5] = biological target: Fibroblast growth factor 10 (Homo sapiens) (UniProt O15520); assay: FGF10 binders on small-molecule microarrays, primary screen, biochemical, small-molecule microarray, 635 nm fluorescence (AID 1102); conditions: FGF10 binding, fluorescence 635 nm, higher = more signal
# [6] = tested on: glycogen synthase kinase-3 (GSK3A per assay name; protocol says GSK3B); assay: GSK3 binders on small-molecule microarrays, primary screen, biochemical, small-molecule microarray, 635 nm fluorescence, GSK3A (AID 1103); conditions: small-molecule microarray binding, fluorescence 635 nm; higher = more signal; further: the record names both GSK3A and GSK3B
# [7] = biological target: Epidermal growth factor receptor (Homo sapiens) (UniProt P00533); assay: EGFR binders on small-molecule microarrays, primary screen, biochemical, small-molecule microarray, 635 nm fluorescence (AID 1104); conditions: EGFR binding, higher = more signal;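 further: score merges 667 nm emission intensity with spot signal to noise over triplicate slides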
# [8] = biological target: Follistatin-related protein 3 (Homo sapiens) (UniProt O95633); assay: FSTL3 binders on small-molecule microarrays, primary screen, biochemical, small-molecule microarray, 635 nm fluorescence (AID 1105); conditions: FSTL3 binding, higher = more signal;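 further: score merges emission near 667 nm and signal to noise per printed spot across three slides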
# [9] = biological target: Dickkopf-related protein 1 (Homo sapiens) (UniProt O94907); assay: DKK1 binders on small-molecule microarrays, primary screen, biochemical, small-molecule microarray, 635 nm fluorescence scan (AID 1106); conditions: DKK1 binding, higher = more signal;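 further: score merges emission near 667 nm with signal to noise over three replicate slides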
# [10] = tested on: Inhibin beta A chain (activin A); assay: INHBA (activin A) binders on microarrays, primary screen, biochemical, small-molecule microarray, 635 nm fluorescence scan (AID 1107); conditions: small-molecule microarray binding, higher = more signal;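 further: mouse activin A protein probed at 4.33 µg/mL on printed slides; score merges bound-protein fluorescence near 667 nm with spot signal-to-noise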
# [11] = tested on: Human papillomavirus type 1a protein E7 (residues 44-93); assay: HPV1a E7 fragment binders on microarrays, primary screen, biochemical, small-molecule microarray, residues 44-93, 635 nm fluorescence (AID 1108); conditions: small-molecule microarray binding, fluorescence 635 nm; higher = more signal;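 further: E7 fragment applied at 1 µg/mL in TBST for 1 h at 4 C; score combines spot fluorescence with its signal to noise ratio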
# [12] = modulators of HCV replicon luciferase signal, primary screen, HCV replication inhibitor project, Huh7 cells, luciferase reporter (AID 1109); conditions: 48 h, higher = more signal;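 further: huh7 hepatoma cells harbouring a luciferase neomycin HCV replicon reporter; luciferase luminescence as measure of HCV replicon replication; test concentration not given here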
# [13] = biological target: Left-right determination factor 2 (Homo sapiens) (UniProt O00292); assay: LEFTY2 binders on small-molecule microarrays, primary screen, biochemical, small-molecule microarray, 635 nm fluorescence scan (AID 1110); conditions: LEFTY2 binding, higher = more signal
# [14] = biological target: Calmodulin-1 (Homo sapiens) (UniProt P0DP23); assay: CALM1 binders on microarrays, EGTA buffer, profiling panel, biochemical, small-molecule microarray, Cy5-labelled CALM1 (AID 1111); conditions: Cy5-CALM1 binding fluorescence, higher = more signal;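 further: labelled calmodulin applied in Tris saline Tween buffer holding calcium plus EGTA and DTT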
# [15] = biological target: Calmodulin-1 (Homo sapiens) (UniProt P0DP23); assay: calcium-bound CALM1 binders on microarrays, profiling panel, artefact control for SMM control-protein annotation, biochemical, small-molecule microarray, Cy5-labelled CALM1, plus calcium (AID 1112); conditions: Cy5-CALM1 binding fluorescence, higher = more signal;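 further: score merges spot fluorescence with signal to noise from triplicate slides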
# [16] = small-molecule microarray binders of probe aWnt5a, primary screen, biochemical, biotinylated probe, 635/667 nm fluorescence (AID 1113); conditions: higher = more signal;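 further: score merges 667 nm fluorescence intensity with signal-to-noise per printed feature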
# [17] = small-molecule microarray binders of probe aShh, primary screen, biochemical, biotinylated probe, 635/667 nm fluorescence (AID 1114); conditions: higher = more signal;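 further: probe is biotin-labelled aShh protein from a stem cell growth factor screen; measures binding of labelled protein to compounds printed on the slide; score merges feature fluorescence at 667 nm with signal-to-noise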
# [18] = small-molecule microarray binders of probe aNog, primary screen, biochemical, biotinylated probe, 635/667 nm fluorescence (AID 1115); conditions: higher = more signal;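 further: probe is biotinylated aNog protein used at 0.15 µg/mL for 1 h at 4 C; z-score combines 667 nm fluorescence of each spot with its signal to noise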
# [19] = biological target: Torsin-1A-interacting protein 1 (Homo sapiens) (UniProt Q5JTV8); assay: LAP1 binders from COS7 cell lysate, primary screen, small-molecule microarray, 635/667 nm fluorescence (AID 1116); conditions: COS7-hLAP1 lysate binding, 635 nm fluorescence, higher = more signal
# [20] = biological target: Alpha-bungarotoxin (Bungarus multicinctus) (UniProt P60615); assay: alpha-bungarotoxin binders on microarray, profiling panel, artefact control for SMM control protein annotation, biochemical, small-molecule microarray, Alexa647 label, 635/667 nm fluorescence (AID 1117); conditions: alpha-BTX-A647 binding fluorescence, higher = more signal
# Alpha-bungarotoxin (Bungarus multicinctus), sequence (P60615 whole entry, looked up): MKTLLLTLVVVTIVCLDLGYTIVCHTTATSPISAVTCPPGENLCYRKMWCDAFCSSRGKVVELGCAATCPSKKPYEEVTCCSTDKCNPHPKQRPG
# Left-right determination factor 2 (Homo sapiens), sequence (O00292 whole entry, looked up): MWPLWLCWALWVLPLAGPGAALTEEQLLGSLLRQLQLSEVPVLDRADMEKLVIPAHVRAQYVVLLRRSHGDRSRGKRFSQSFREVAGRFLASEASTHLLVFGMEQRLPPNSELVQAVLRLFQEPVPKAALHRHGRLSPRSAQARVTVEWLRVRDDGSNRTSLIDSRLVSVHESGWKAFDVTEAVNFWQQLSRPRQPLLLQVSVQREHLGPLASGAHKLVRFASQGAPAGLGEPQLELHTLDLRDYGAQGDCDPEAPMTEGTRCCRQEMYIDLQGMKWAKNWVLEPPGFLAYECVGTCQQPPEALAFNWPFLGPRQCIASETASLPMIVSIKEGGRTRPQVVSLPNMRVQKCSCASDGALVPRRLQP
# Follistatin-related protein 3 (Homo sapiens), sequence (O95633 whole entry, looked up): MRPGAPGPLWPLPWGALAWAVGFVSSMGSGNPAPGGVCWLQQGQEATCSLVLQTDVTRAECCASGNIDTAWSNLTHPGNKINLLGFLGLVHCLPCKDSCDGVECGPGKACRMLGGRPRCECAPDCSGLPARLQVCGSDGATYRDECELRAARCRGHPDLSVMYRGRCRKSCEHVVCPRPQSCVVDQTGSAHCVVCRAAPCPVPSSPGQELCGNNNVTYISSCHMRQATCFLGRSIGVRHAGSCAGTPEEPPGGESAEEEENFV
# Fibroblast growth factor 10 (Homo sapiens), sequence (O15520 whole entry, looked up): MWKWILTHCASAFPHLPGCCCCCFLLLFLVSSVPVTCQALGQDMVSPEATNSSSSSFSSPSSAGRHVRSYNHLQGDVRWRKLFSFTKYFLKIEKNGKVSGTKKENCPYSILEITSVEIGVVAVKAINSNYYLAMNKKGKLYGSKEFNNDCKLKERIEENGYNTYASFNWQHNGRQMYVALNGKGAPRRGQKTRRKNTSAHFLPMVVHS
# Dickkopf-related protein 1 (Homo sapiens), sequence (O94907 whole entry, looked up): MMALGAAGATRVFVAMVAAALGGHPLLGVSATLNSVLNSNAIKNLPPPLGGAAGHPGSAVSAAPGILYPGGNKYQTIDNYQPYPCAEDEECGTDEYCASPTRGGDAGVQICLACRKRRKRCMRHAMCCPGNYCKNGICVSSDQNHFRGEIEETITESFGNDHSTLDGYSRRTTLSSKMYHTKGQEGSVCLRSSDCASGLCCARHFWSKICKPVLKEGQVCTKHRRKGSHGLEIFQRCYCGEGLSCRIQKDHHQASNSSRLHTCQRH
# Torsin-1A-interacting protein 1 (Homo sapiens), sequence (Q5JTV8 whole entry, looked up): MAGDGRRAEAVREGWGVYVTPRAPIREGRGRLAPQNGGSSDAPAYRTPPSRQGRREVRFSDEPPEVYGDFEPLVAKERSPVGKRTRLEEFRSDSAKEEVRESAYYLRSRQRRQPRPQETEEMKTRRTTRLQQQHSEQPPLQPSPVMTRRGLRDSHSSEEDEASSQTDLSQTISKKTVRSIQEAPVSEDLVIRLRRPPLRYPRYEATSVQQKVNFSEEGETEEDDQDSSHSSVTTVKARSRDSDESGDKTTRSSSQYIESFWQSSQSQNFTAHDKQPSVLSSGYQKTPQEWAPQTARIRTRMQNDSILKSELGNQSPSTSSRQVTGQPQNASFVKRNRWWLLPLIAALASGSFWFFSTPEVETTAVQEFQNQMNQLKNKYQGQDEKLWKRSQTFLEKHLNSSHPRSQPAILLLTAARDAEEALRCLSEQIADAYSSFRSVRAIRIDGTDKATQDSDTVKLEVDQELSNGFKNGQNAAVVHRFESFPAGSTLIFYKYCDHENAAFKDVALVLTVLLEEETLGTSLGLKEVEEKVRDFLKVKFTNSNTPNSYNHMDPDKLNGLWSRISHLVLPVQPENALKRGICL
# Epidermal growth factor receptor (Homo sapiens), sequence (P00533 whole entry, looked up): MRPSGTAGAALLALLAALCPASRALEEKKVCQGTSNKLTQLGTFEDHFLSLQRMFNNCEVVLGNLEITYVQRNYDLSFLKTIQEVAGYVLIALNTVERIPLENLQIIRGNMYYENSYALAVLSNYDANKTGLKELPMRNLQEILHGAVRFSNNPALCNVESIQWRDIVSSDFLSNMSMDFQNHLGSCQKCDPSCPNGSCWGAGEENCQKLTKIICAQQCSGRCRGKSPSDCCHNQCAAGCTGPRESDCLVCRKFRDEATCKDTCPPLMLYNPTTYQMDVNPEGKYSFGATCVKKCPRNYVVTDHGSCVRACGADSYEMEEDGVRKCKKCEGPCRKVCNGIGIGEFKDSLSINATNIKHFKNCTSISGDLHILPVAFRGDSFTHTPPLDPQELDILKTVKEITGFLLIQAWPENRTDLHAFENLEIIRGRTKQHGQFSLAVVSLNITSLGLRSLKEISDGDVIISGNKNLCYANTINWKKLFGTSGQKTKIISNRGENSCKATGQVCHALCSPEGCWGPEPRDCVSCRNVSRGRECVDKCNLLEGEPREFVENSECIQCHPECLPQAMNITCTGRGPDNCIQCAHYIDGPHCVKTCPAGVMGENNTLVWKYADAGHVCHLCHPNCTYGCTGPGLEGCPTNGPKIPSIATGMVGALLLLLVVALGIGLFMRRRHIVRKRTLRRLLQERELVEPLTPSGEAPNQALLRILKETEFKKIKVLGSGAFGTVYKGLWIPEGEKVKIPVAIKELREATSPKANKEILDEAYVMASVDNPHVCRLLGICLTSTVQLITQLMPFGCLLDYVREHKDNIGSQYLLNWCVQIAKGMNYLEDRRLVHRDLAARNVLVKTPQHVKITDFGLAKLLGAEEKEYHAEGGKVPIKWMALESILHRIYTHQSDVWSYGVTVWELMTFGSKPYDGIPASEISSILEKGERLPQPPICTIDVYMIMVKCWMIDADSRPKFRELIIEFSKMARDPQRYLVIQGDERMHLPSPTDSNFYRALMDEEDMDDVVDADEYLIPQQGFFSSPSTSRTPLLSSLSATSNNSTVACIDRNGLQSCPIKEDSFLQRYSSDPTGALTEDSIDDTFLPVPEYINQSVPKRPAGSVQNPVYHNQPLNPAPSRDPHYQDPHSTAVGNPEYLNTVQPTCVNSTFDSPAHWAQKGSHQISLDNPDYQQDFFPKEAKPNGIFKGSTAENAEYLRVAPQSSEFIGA
SMILES,composite z-score [1],composite z-score [2],composite z-score [3],z-score [4],composite z-score [5],composite z-score [6],composite z-score [7],composite z-score [8],composite z-score [9],composite z-score [10],composite z-score [11],z-score [12],composite z-score [13],composite z-score [14],composite z-score [15],composite z-score [16],composite z-score [17],composite z-score [18],composite z-score [19],composite z-score [20]
CN(C)CCCC[C@@H]1NC(=O)[C@H]2C[C@@H](C(=O)NCc3ccc(F)cc3)[C@@H](c3ccc(O)cc3)N2C1=O,0.298,0.0179,-0.4,0.163 (inactive),1.2,0.902,0.0583,0.571,0.776,0.853,-0.247,0.206,1.15,-1.08,0.354,-0.0748,0.365,-0.273,1.03,2.5
COCCOC(=O)N1C(=O)[C@@]2(c3cc(C#CC4(O)CCCCCC4)ccc31)[C@H](c1ccccc1OCCO)N1[C@H](c3ccccc3)[C@H](c3ccccc3)OC(=O)[C@H]1[C@@H]2C(=O)N1CCCCCCC1,1.56,2.22,1.43,-0.901 (inactive),0.846,0.502,0.638,1.5,1.09,1.71,1.06,-2.28,0.502,1.67,1.46,0.355,0.661,2.71,3.51,1.49
CCc1cccc(NC(=O)O[C@H]2[C@H](OC(=O)Nc3ccc4c(c3)OCO4)[C@H](OC(=O)Nc3ccc4c(c3)OCO4)[C@@H](OC)O[C@@H]2CO)c1,1.44,-0.154,0.226,-1.34 (inactive),0.699,1.32,-0.438,0.791,0.129,0.627,1.47,-0.548,-0.263,0.949,-0.943,-0.0087,0.131,-0.312,0.154,1.18
CC(C)C[C@H]1NC(=O)[C@H](Cc2ccccc2)NC(=O)[C@@]23C(=O)N[C@@H](Cc4ccccc4)C2[C@H](C)[C@@]2(C)O[C@H]2C3/C=C/C/C=C\CNC1=O (stereo not given in full),1.19,0.0099,-0.4,-0.514 (inactive),0.916,0.979,0.121,0.676,0.726,1.12,-0.361,-2.09,0.431,-0.128,0.263,-0.096,-0.214,0.3,0.765,0.93
CC(C)C[C@H]1NC(=O)[C@@H](C)NC(=O)[C@@]23C(=O)N[C@@H](Cc4ccccc4)C2[C@H](C)[C@@]2(C)O[C@H]2C3/C=C/C/C=C\CNC1=O (stereo not given in full),1.13,-0.334,-0.585,-0.0326 (inactive),0.509,-0.164,0.634,0.638,0.389,1.29,1.29,-1.61,0.137,-0.596,-1.09,-0.175,-0.223,-0.205,-0.0872,-0.133
N#Cc1ccc(C(O)C2C=CC3C(=O)N(c4ccccc4)C(=O)C3N2Nc2ccc([N+](=O)[O-])cc2)cc1 (stereo not given),1.37,0.904,1.16,0.448 (inactive),0.395,1.09,-0.175,0.516,-0.274,0.958,0.632,-1.2,0.0058,2.16,1.14,0.222,0.0434,0.595,1.69,1.96
NC(=O)NCC#Cc1ccc2c(c1)[C@]1(C(=O)N2)[C@H](C(=O)Nc2nc3ccccc3s2)[C@H]2C(=O)O[C@H](c3ccccc3)[C@H](c3ccccc3)N2[C@@H]1c1ccc(OCCO)cc1,-0.478,0.738,1.13,1.37 (inactive),0.253,-0.95,0.0294,0.559,-0.52,0.765,0.537,-0.942,-0.828,0.84,0.417,0.0108,-0.151,-0.464,0.281,0.9
CC1CC/C=C\[C@H]2OC34C=CCN(CCN5CCOCC5)C(=O)[C@H]3N(CCCCCCO)C(=O)[C@@H]4C2C(=O)O1 (stereo not given in full),0.195,-0.301,0.0746,0.433 (inactive),-0.721,-0.993,-1,-0.704,-0.355,0.516,-1.14,-0.709,-1.12,-0.482,-0.42,-0.232,-0.154,-0.305,-0.933,-0.307
CCCC[C@@H]1C[C@H]1[C@@H](NC(=O)Cc1ccccc1)c1ccc(Cl)cc1,0.906,1.22,1.45,-0.0981 (inactive),0.592,0.937,0.0572,0.868,-0.946,0.674,1.37,-1.79,-0.496,2.44,1.53,0.225,1.47,0.905,1.12,2.14
C=C(COC)/C(=C/C[C@H](OC(=O)c1ccncc1)c1ccc(OCCO)cc1)c1cc(C(=O)OC)ccc1OC,0.674,0.17,0.118,-0.767 (inactive),1.47,0.32,-0.0503,0.967,0.8,1.04,1.42,-1.66,0.431,0.579,-0.467,0.0077,0.157,0.484,1.18,1.23
